In ChEMBL document CHEMBL4513216, “Probing the Open Global Health Chemical Diversity Library for Multistage-Active Starting Points for Next-Generation Antimalarials” (ACS Infect Dis, 2020) one finds INHIBITION data, which are given here for 31 compounds.

Out of some 69,000 compounds screened, about 8,600 (12%) showed an effect of 50% or more. Shown is part of a subset that was picked to be rich in strong results.

The subject of the assay is Plasmodium berghei. Put plainly: Screen against P. berghei liver stage (PbLuc), transformed with Luciferase, at 10uM. The format is functional, HepG2. The following applies: tested at 10 uM.
With `Cc1nn(-c2ncnc3[nH]cnc23)c2c1C(C(C)C)CC(=O)N2` (stereo unspecified), the INHIBITION turned out to be -21.2%.

`O=C(Cc1ccncc1)N1C[C@H]2CC[C@@H](C1)N(Cc1ccccc1)C2=O`: the INHIBITION amounted to 63.7%.

As to `Cc1cnccc1CNCc1ccc(OC23CCCN(CC2)C3)cc1` (stereo unspecified), the INHIBITION is given as 21.525%.

In the case of `Cc1ccc(CN(Cc2ccncc2)C2CCN(C)CC2)s1`, the INHIBITION came out at -6.73%.

As to `NC(=O)CN1CCC(C(=O)NCCn2cc(Cl)cn2)CC1`, the INHIBITION came out at 61%.

`CC1CN(C)CCN1C(=O)COc1cccc(Oc2ccccn2)c1` (stereo unspecified): the INHIBITION is recorded as 61.2%.

For the compound `COCCNC(=O)C[C@@H]1COC[C@H]2CN(C(=O)COC)C[C@@H]12`, the INHIBITION turned out to be 13.1%.

As to `Cc1nc(CN2C(=O)COC3(CCN(Cc4nccs4)CC3)C2C)cs1` (stereo unspecified), the INHIBITION is on record as 15.1%.

`COc1ccc(N2CCCC3(C2)CN(c2cccnc2)CCO3)cc1` (stereo unspecified): the INHIBITION was found to be 8.85%.

On to `c1ncc2c(n1)CN(Cc1nc(-c3ccoc3)no1)CC2`, for which the INHIBITION worked out at -21.87%.

Turning to `c1ccc(-c2nnc(C3CCCN(CC4CCCCC4)C3)o2)nc1` (stereo unspecified), the INHIBITION is recorded as 7.52%.

As for `CCn1nc(CC(C)C)cc1C(=O)NCC(F)(F)F`, the INHIBITION turned out to be 15.4%.

As to `O=C(c1ccccc1F)N1CC[C@@H]2CN(c3ncccn3)CCO[C@@H]2C1`, the INHIBITION stood at 69.5%.

With `CCc1n[nH]c(C2CN(C(=O)CCc3cscn3)CCO2)n1` (stereo unspecified), the INHIBITION is on record as 7.42%.

On to `Oc1ccccc1CN1CCC(n2cc(-c3ccc(F)cc3)nn2)CC1`, for which the INHIBITION was 55%.

`O=C(CCc1cccc(C2CCNCC2)n1)N1CCCCC1`: the INHIBITION is given as -3.94%.

Consider `Cc1nc(NC2CCS(=O)(=O)CC2)cc(C2CCCNC2)n1` (stereo unspecified), for which the INHIBITION was 62.2%.

`c1cnn(Cc2ccc(CN3CCC4(CCCNC4)C3)cc2)c1` (stereo unspecified): the INHIBITION worked out at 3.96%.

On to `O=C1NCC2(CCCN(C(=O)c3c[nH]nc3C3CCCCC3)C2)O1` (stereo unspecified), for which the INHIBITION came out at 31.8%.

On to `CC(C)(C)C(=O)N1CCCC1c1cc(CO)[nH]n1` (stereo unspecified), for which the INHIBITION is listed as 3.585%.

For `Cc1ccc(NCc2ccc(C#N)cc2)cc1-n1cnnn1`, the INHIBITION is 14.3%.

For `Cc1cc2[nH]c(=O)c(=O)[nH]c2cc1S(=O)(=O)NC1CCC(C)CC1` (stereo unspecified), the INHIBITION is listed as 23%.

Consider `CCNC(=O)NC1CCC(Oc2ccccc2C#N)CC1` (stereo unspecified), for which the INHIBITION stood at 40.2%.

In the case of `CCc1nnc(NC(=O)NCCN(C)C(=O)OC(C)(C)C)s1`, the INHIBITION was 1.98%.

As for `O=C(CC1=CCCCC1)Nc1ncn(CC(=O)N2CCCCCC2)n1`, the INHIBITION stood at -18.4%.

On to `CC(=O)N1CCCN(Cc2cc(F)cc(Br)c2)CC1`, for which the INHIBITION worked out at 33.4%.

As to `CCn1c(CN2CCC(O)(c3ccc4c(c3)OCO4)CC2)cnc1SC`, the INHIBITION was 34.15%.

On to `O=C(O)CC1CN(Cc2ccccc2)CCO1` (stereo unspecified), for which the INHIBITION is 22.1%.

`CS(=O)(=O)N1CCC(Oc2ccc(C(=O)NC3CCCC3)cc2Cl)CC1`: the INHIBITION is -14.5%.

As to `CCc1nn(C)c2[nH]nc(NC(=O)c3cccnc3OCC(C)C)c12`, the INHIBITION was determined as 47.4%.

In the case of `Cc1noc(CN(C)Cc2cnc(N3CCOCC3)nc2)n1`, the INHIBITION is on record as 20.1%.
